# Over roughly 39,000 sequences, “fluorescence intensity (a.u.)” has its median near 4,300; the highest 2% begin near 39,000. Many of the other results were omitted from the sample, so the highest values are more common in it than they were.
# Biological target: T1, OsSMF1 (Oryza sativa, UniProt Q6ZLB0 1-436)
# T1 sequence: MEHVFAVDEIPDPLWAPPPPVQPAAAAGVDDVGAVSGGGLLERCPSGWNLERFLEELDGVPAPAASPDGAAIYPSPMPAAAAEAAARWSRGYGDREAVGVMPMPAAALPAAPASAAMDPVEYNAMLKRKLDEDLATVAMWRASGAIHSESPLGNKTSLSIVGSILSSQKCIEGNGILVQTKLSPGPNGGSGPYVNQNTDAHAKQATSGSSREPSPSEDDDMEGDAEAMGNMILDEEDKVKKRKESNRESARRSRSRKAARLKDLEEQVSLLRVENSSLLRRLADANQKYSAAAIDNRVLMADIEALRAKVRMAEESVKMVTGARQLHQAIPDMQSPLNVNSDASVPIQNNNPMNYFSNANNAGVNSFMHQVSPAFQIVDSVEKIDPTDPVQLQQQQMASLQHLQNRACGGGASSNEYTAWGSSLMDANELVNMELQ
# Experiment: protein-binding microarray (RPBM); PBS, 2% BSA, 51.3 ng/ul salmon testes DNA, 50 uM zinc acetate, 200 nM TF, 25 C, 1 h; high values mean tight binding
# Settings: protein: recombinant; tags: N-terminal polyhistidine and DsRed monomer fusion (pET32a); chain copies: 2; label: CyDye5-dUTP incorporated in the synthesized complementary strand; 3' TTTTT single-stranded linker to array surface; dsDNA, one strand shown
# Procedure, shortened: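 Ni–NTA purification followed expression in E. coli BL21-CodonPlus of transcription factors fused N-terminally to a polyhistidine tag and DsRed. At 200 nM in PBS with 2% BSA, salmon testes DNA and 50 µM zinc acetate, the protein was incubated for 1 h at 25 °C with a custom Agilent array that had been primer-extended with Cy5-dUTP and blocked with 2% BSA. After washing, the array was read on an Axon 4000B scanner. The binding signal is per-feature fluorescence intensity in arbitrary units.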
row,Sequence,binding signal
1,CACTGTTTGATGCTAAAACATATTACGTGTGCCGTTCATACGGAGTCACCTAGTGCAG,3580 fluorescence intensity (a.u.)
2,TGCACCTAGGTGTACATGTCATTGTGTGTTTGTGGTTGGTCGGAGTCACCTAGTGCAG,4630 fluorescence intensity (a.u.)
3,AATTGGGATCAAAGCCTTCATGTTCATAGCAAATCAAGAGCGGAGTCACCTAGTGCAG,45900 fluorescence intensity (a.u.)
4,CCACCAGCCCGGTGGGATCCCGCCACGTCAGCGTGACCCGCGGAGTCACCTAGTGCAG,22600 fluorescence intensity (a.u.)
5,GACGACTGCTGGTACACGGACATGAGGCTGCAGCCGACGACGGAGTCACCTAGTGCAG,3480 fluorescence intensity (a.u.)
6,TCTCTTTCTTTATTTCTTTAAAATATATTTATAGTTGTCTCGGAGTCACCTAGTGCAG,3490 fluorescence intensity (a.u.)
7,CGTCCAAATATTATTTCCTGCGCGTGGTTTACAAAAGAGGCGGAGTCACCTAGTGCAG,47300 fluorescence intensity (a.u.)
8,CTACATATCAGGTGTCCACGTCACCCTCTCTCTTTCCCCTCGGAGTCACCTAGTGCAG,37200 fluorescence intensity (a.u.)
9,TAAATTTTAATTTTCTGATTGGTATGCCACGTTAGTGAAACGGAGTCACCTAGTGCAG,3420 fluorescence intensity (a.u.)
10,AGGACGAGACCCCATCCAACCACCCCAGCCACGTCAGCAACGGAGTCACCTAGTGCAG,34000 fluorescence intensity (a.u.)
11,CCATCTGCGGCGTACTTGCCACTTTTCTTCGATCGGCACCCGGAGTCACCTAGTGCAG,3550 fluorescence intensity (a.u.)
12,CAATCTGTCATCTCTTTACCAGTCTCATTGACATGTGGGCCGGAGTCACCTAGTGCAG,3270 fluorescence intensity (a.u.)
13,GAATTACAAGGATGGTAAGGTTTGGTCTTTCAAAGTCTTACGGAGTCACCTAGTGCAG,40100 fluorescence intensity (a.u.)
14,ATATAAATAGGTTTCGAGGTAGAATATCAAAACAAGGATGCGGAGTCACCTAGTGCAG,39300 fluorescence intensity (a.u.)
15,TCCGCCGCCTCGGTCGGCTCACGCGTCCATGTCCATCCCGCGGAGTCACCTAGTGCAG,3600 fluorescence intensity (a.u.)
16,ACCTCCCACACCTGTGTCGATCCAGGCAGGCCGAGCGCGACGGAGTCACCTAGTGCAG,43400 fluorescence intensity (a.u.)
17,ACCAACGGCCCGAGTCCGACACACGTCTCACGCACGAGCACGGAGTCACCTAGTGCAG,3910 fluorescence intensity (a.u.)
18,CCCTTGTCCATCCGCCAACGCCACGTCACCTCCTCCGCTACGGAGTCACCTAGTGCAG,52100 fluorescence intensity (a.u.)
19,ATCATAGTATGCCGTACGGCCTGGACCTTCTGTCACGTGGCGGAGTCACCTAGTGCAG,5660 fluorescence intensity (a.u.)
20,CTCCTCTCCTCCCTCCTCGACTTCTCCGCTTTCTCCGCCTCGGAGTCACCTAGTGCAG,3230 fluorescence intensity (a.u.)
21,TTAATCACTTCTCAAACTTTTAATGCAATGACTTGTGAACCGGAGTCACCTAGTGCAG,3420 fluorescence intensity (a.u.)

row,Sequence,binding signal
1,AGGTTGGTGATTCAGAGATGTCGAGACGTGTGTTCTTTTGCGGAGTCACCTAGTGCAG,4270 fluorescence intensity (a.u.)
2,GCGCGTTGCTGCTGACTCCGGAGCAAAATCGAGCGAGCGCCGGAGTCACCTAGTGCAG,3360 fluorescence intensity (a.u.)
3,GAGAATGATGTATGCACGCAGATGACATGGTATGATGAACCGGAGTCACCTAGTGCAG,4370 fluorescence intensity (a.u.)
4,CATTCCCTCCTCCTCCTCCTCCTCCTCCTGAATCCCTCCTCGGAGTCACCTAGTGCAG,3380 fluorescence intensity (a.u.)
5,TTATATTTTAATTAAAACTATTATAATACACAATACGTCACGGAGTCACCTAGTGCAG,7060 fluorescence intensity (a.u.)
6,TATAGTGGCAACGCATGCTGACGTTACGGTGTACCGCCGTCGGAGTCACCTAGTGCAG,5900 fluorescence intensity (a.u.)
7,AAATGTCTCCCAAAACCTCAAAATTGAGTTCCATTATGAACGGAGTCACCTAGTGCAG,61600 fluorescence intensity (a.u.)
8,TTTGCGAACGTAATTCCATTAATTAAACACACGTCTATATCGGAGTCACCTAGTGCAG,3220 fluorescence intensity (a.u.)
9,CGACGCCGCCGAGATCGCCGTCACCCGAATCCTGCGACGCCGGAGTCACCTAGTGCAG,3580 fluorescence intensity (a.u.)
10,TGTCCCCGAACCGGATCTGCCCGATGCTCGCCGTCAGCATCGGAGTCACCTAGTGCAG,4300 fluorescence intensity (a.u.)
11,AGTTCAAGAAAACTTTATATTCAAACAAGAAAATTGGGGCCGGAGTCACCTAGTGCAG,40900 fluorescence intensity (a.u.)
12,ATATGAGATATTTCATATGCTGTTTATTGCTGCTGCCAGACGGAGTCACCTAGTGCAG,6080 fluorescence intensity (a.u.)
13,ACAATACTACTATTTTATCATGACGATGACTGGAACTCCACGGAGTCACCTAGTGCAG,4440 fluorescence intensity (a.u.)
14,ATTCACTGATAATAGAGACCCACACGTTAGTATTGGAGTACGGAGTCACCTAGTGCAG,3140 fluorescence intensity (a.u.)
15,AAACGATAATATACCTTGTATAGTCATCCAACTCTTATTTCGGAGTCACCTAGTGCAG,3630 fluorescence intensity (a.u.)
16,AGATGGCGGCGGCGGCGCAGATCCGGCCTCCACGCGCGCACGGAGTCACCTAGTGCAG,3940 fluorescence intensity (a.u.)
17,TTAAAACTCAATTAATCACACGTTATTACCACCTCGTTTTCGGAGTCACCTAGTGCAG,3210 fluorescence intensity (a.u.)
18,TTAGCAACCTATCGTCATAGAGAGACCCAATGAACCCTTGCGGAGTCACCTAGTGCAG,3860 fluorescence intensity (a.u.)
19,TCACGGCCGCCTCCGCCATCTGCACAACCTCGCCGCCGCCCGGAGTCACCTAGTGCAG,65500 fluorescence intensity (a.u.)
20,AAACGATGACTGTTAAATAGGGATTAAAAGGAAAGGATGGCGGAGTCACCTAGTGCAG,41200 fluorescence intensity (a.u.)
21,TTTTCAATTGTACATTGAGTCATTGACAATGCACAATTTACGGAGTCACCTAGTGCAG,3680 fluorescence intensity (a.u.)

# — PMC7819943, “Rice protein-binding microarrays: a tool to detect cis-acting elements near promoter regions in rice”
